# According to ChEMBL document CHEMBL4888484, “Replenishing the malaria drug discovery pipeline: Screening and hit evaluation of the MMV Hit Generation Library 1 (HGL1) against asexual blood stage Plasmodium falciparum ,using a nano luciferase reporter read-out” (2022):
# Out of some 4,800 compounds screened, about 410 (8.5%) showed an effect of 50% or more. The list comes from a sample in which strong results are over-represented; it also holds similar structures and randomly drawn compounds.
# Test system: Plasmodium falciparum
# Assay: Confirmatory screen in NF54 pLDH assay, in single point, at 2uM, 72h
# Type: functional, Erythrocyte
# Conditions: timepoint 72 hour
row,SMILES,% Inhibition
1,O=C1[C@H](c2cccnc2)N(CCCc2ccccc2)C(=O)CN1c1ccccc1,-15%
2,O=C(O)C1CCC(=O)N(C2CC2)C1c1ccccc1 (centres undefined),10%
3,CC[n+]1c(/C=C/N(C)c2ccccc2)oc2ccc(-c3ccccc3)cc21,91%
4,CCCS(=O)(=O)NC1CCC2(CC1)OCCO2,-18%
5,N#Cc1cccc(-c2n[nH]c3c2CN(c2ccc(-c4ccccc4)nn2)CC3)c1,100%
6,Cc1ccc(S(=O)(=O)c2c(NS(=O)(=O)c3ccc(F)cc3)n(CCc3ccccc3)c3nc4ccccc4nc23)cc1,103%
7,Oc1cccc(CN[C@H]2CCCc3occc32)c1Cl,83%
8,CC(C)c1nc(C(=O)Nc2[nH]c(=O)ncc2F)cs1,83%
9,COc1ccc(CN2CC(C)OC3(CCOC3)C2)cc1Cl (centres undefined),6%
10,Cc1[nH]c2ccnn2c(=O)c1CC(=O)N1CC[C@H](C)c2cccc(O)c21,2%
11,Cc1ccc(Nc2c(C(=O)NCc3ccc(F)cc3)cnc3c2c(C)nn3C)cc1,-5%
12,O=C(Nc1ccc(N2CCn3c(nc4cc(Cl)ccc43)C2)cc1)NC1CCCCC1,-13%
13,CCCN1CCN(CCCNC(=O)c2ccc(Cl)c(-n3c(C)nc4cccnc43)c2)CC1,13%
14,O=C(NCC1CCOCC1)c1ccc2n[nH]c(=O)n2c1,6%
15,COc1ccsc1S(=O)(=O)N(CCN(C)C)C1CCCC1,-9%
16,CCCN(CC(=O)N(Cc1ccccc1)Cc1ccc(C)o1)C(=O)c1ccco1,-5%
17,O=C(Nc1ccc2c(c1)cc(C(=O)Nc1ccc(C(F)(F)F)cc1)n2Cc1cccc(F)c1)c1ccccc1Cl,-25%
18,Cc1ccc2c(c1)N(C(=O)c1c[nH]c(C)cc1=O)CCC2,-3%
19,COc1ccc(C(=O)N(CCO)CCN2CCOCC2)c(OC2CCCC2)c1,11%
20,O=C(c1cc2ccccc2[nH]1)N1CCc2sc(Cl)cc2C1,5%
21,Cc1cncn1C1CCN(C(=O)C2(Cc3ccccc3)CC3CCC2C3)CC1 (centres undefined),-1%
22,COCCCn1c(NS(=O)(=O)c2ccccc2)c(S(=O)(=O)c2ccc(C)cc2)c2nc3ccccc3nc21,49%
23,CC[C@H]1Cn2c(C(=O)NCc3ccc4c(c3)OCO4)cc3c(Cl)ccc(c32)O1,-10%
24,O[C@H]1CNCC[C@@H]1Nc1cc(-c2ccccc2)nc2ccccc12,76%
25,FC(F)(F)c1cnc(N2CCOC3(CCOCC3)CC2)s1,9%

row,SMILES,% Inhibition
1,CCOc1cc(C(c2c(C)n(C)n(-c3ccccc3)c2=O)c2c(C)n(C)n(-c3ccccc3)c2=O)ccc1OCc1ccccc1,38%
2,CC1=NN(c2nc(C)cc(O)n2)C(=O)C1,-6%
3,O=C(CN1CCOC2CCCCC21)N1CCOC2CCCCC21 (centres undefined),-9%
4,COc1ccc(CN(C)[C@H]2CCc3nn(C)c(=O)n3CC2)c(Cl)c1OC,1%
5,COc1cc(C(=O)Nc2nnc(-c3ccc(C)s3)[nH]2)on1,9%
6,C[C@@]1(C(=O)NCc2ccccc2)Cn2nc(-c3ccccc3)cc2C(=O)N1c1ccc2c(c1)OCCO2,36%
7,CCCC1(CNC(=O)Nc2nc(CS(C)(=O)=O)no2)CC1,6%
8,COC(=O)[C@](Nc1ccc(Oc2ccccc2)cc1)(c1cc(C)c(O)c(C)c1)C(F)(F)F,7%
9,CN1CCN(C2(CNc3ccnc4ccccc34)CCCC2)CC1,98%
10,CCC(=O)OC1(C#CCOc2ccc(OC)cc2)CCN(C)CC1,9%
11,CCN(C)C1(CNC(=O)c2ccc(-c3cc(F)ccc3O)cc2)CCCC1,11%
12,O=c1[nH]c2ccccc2c(NCc2ccccc2)c1N1CCN(c2ccccc2)CC1,1%
13,Cc1noc(C2CCN(CC(=O)Nc3ccccc3C(=O)NCC(C)C)CC2)n1,1%
14,CCCCn1nnc(N(C(=O)c2cccc3c(Br)cccc23)C(=O)c2cccc3c(Br)cccc23)n1,0%
15,CCn1cnc2c(N3CCC[C@H](c4ccncc4)C3)ncnc21,77%
16,C=CCNC(=O)CCC(=O)NCc1ccco1,13%
17,Cc1noc(C)c1CC(=O)Nc1cccc(-c2nnco2)c1,9%
18,FC(F)(F)c1cnc(-c2csc(NC3CCCCC3)n2)c(Cl)c1,15%
19,Cc1ccc(NC(=O)Cn2c(=O)n(Cc3ccco3)c(=O)c3ccccc32)c(C)c1,-13%
20,O=C(OCc1cncs1)c1ccccc1,10%
21,CC1(C)COC(=O)[C@H]1OCN1CCCC1=O,-7%
22,CN(C(=O)c1n[nH]c2c1CCC2)[C@H]1CCCc2c1cnn2C,-4%
23,CCc1ccc(/C=C/c2c[nH]c3ccccc23)[n+](CC)c1,88%
24,CCOc1ccc(CN2CC[C@H](Nc3ncccn3)[C@@H](O)C2)cc1Cl,-18%
25,CC1(C)CC(=O)C2(Cc3ccccc3N3CCN(Cc4ccccc4)C[C@H]32)C(=O)C1,12%

row,SMILES,% Inhibition
1,CN(C)c1ccc(C(=O)N2CC[C@H]3NC(=O)N(Cc4ccccc4)C(=O)[C@H]32)cc1,-5%
2,CCc1c([C@H](C)S(=O)(=O)c2ccccc2)[nH]c(=O)n1Cc1cccs1,-7%
3,O=C(Nc1ccc(Cl)c(Cl)c1)Nc1ccc(Cl)cc1NC(=O)Nc1ccc(Cl)c(Cl)c1,65%
4,COc1ccnc(CN2CC[C@](C)(O)[C@H](O)C2)c1,6%
5,O=C(c1cc(-c2ccncc2)on1)N1CCOC2(CCCCCC2)C1,8%
6,CNCC(=O)Nc1ccccc1C(F)(F)F,-9%
7,COc1ccccc1CNC(=O)c1cnn2c3c(cnc12)CCCC3,-2%
8,COc1cccc(-c2noc3nc(C)cc(C(=O)NCCCn4ccc(C)n4)c23)c1,11%
9,Cc1ccc(S(=O)(=O)Cc2nc3cc(C)c(C)cc3[nH]c2=O)cc1,2%
10,Cc1csc(NC(=O)NCCc2cc(F)cc3c2OCOC3)n1,-14%
11,CC[C@@](C)(C(=O)NC1CCCC1)N(Cc1ccco1)C(=O)c1ccc2c(c1)OCO2,-9%
12,Cc1cc(CCC(=O)Nc2nnn[nH]2)ccc1Br,10%
13,O=S(=O)(c1ccc2ccccc2c1F)N1CC(CO)C1,-13%
14,Cc1cccc2c(-c3cc(N)nc(N)n3)c[nH]c12,100%
15,Nc1nc(-c2ccccc2)c2cc3c(nn12)C[C@H](c1ccc(F)cc1)CC3=O,-6%
16,Cc1nn(-c2ccccc2)c2c1[C@@H](c1ccc(C(F)(F)F)cc1)N(c1ccccc1)C(=O)N2,9%
17,CC1(C)Cc2nc3ccccc3c(NCc3ccccc3)c2[C@@H](O)C1,54%
18,CC1(C)C(=O)NCCN1C(=O)c1ccc2nccnc2c1,9%
19,CC(C)c1ccc(N2C(=O)[C@H](CC(=O)N3CCN(C)CC3)N=C2O)cc1,9%
20,COCc1cc(C(=O)N[C@H](c2ccccc2)C2CCOCC2)no1,8%
21,COc1ccc(-n2nc(C(=O)N3CCN(c4ncccn4)CC3)c(=O)cc2OC)cc1,-29%
22,Oc1ccccc1CCN[C@H]1CCc2ccc(F)cc21,95%
23,COc1ccc2oc(-c3ccc(CNC(=O)c4cccnc4)cc3)nc2c1,6%
24,Cc1cc(C)n(-c2nnc(-c3ccccc3)c(-c3ccccc3)n2)n1,10%
25,C[C@H](NC(=O)CC1(C)CCCCC1)c1cnn(C)c1,-5%

row,SMILES,% Inhibition
1,Cc1nc(CC(=O)Nc2cc(C3CC3)nn2-c2ccccc2)cs1,8%
2,Cc1nn(C)cc1C(=O)N1CCN(c2nncc3ccccc23)CC1,-10%
3,CC(C)c1cc(=O)[nH]c(-n2nc(C3CC3)cc2NC(=O)Cc2ccc(Cl)cc2)n1,67%
4,N#Cc1cc(O)c(-c2c(O)n[nH]c2-c2ccccc2)cc1C#N,10%
5,C[C@@H](CN)N(C)c1ccnc2cc(Br)cnc12,96%
6,Cc1ccc(N2C[C@@H](c3nnc(NC(=O)Cc4ccc(Cl)cc4)o3)CC2=O)cc1,-18%
7,O=C1OC2(c3ccccc31)C(c1ccccc1)CC(=O)N2Cc1ccccc1 (centres undefined),-21%
8,CN([C@H]1CCc2nn(CC3CC3)c(=O)n2CC1)S(=O)(=O)c1ccccc1C(F)(F)F,1%
9,NS(=O)(=O)c1ccc(-c2noc(C3(c4cccc(F)c4)CCC3)n2)cc1,-9%
10,Cc1cc[n+]2c(-c3ccccc3)cc(-c3ccccc3)nc2c1,50%
11,CCCC(=O)N1CCC(OC(=O)c2cnc3ccc(F)cc3c2)CC1,-10%
12,CN(C)c1ccc(CNC2CCCCCC2)cc1,-13%
13,CC(=O)NC1CN(C(=O)Nc2ccc(C(C)C)c(F)c2)C1,-11%
14,O=C(CN1C(=O)C[C@H](Cc2ccc(F)cc2)C1=O)N1CCNC1=O,9%
15,CCn1cc(Cl)c(C(=O)N2N=C3/C(=C/c4ccc5c(c4)OCO5)CCCC3C2c2ccc3c(c2)OCO3)n1 (centres undefined),8%
16,O=C(Cc1ccccc1)Nc1c2c(nc3c1CCC3)CCCC2,8%
17,O=C(NCc1cccc(F)c1)[C@H]1CCCN(c2nc3ccccc3n(Cc3ccccc3)c2=O)C1,5%
18,CC12CN(S(=O)(=O)c3ccc4c(c3)OCCO4)C3(C(=O)OCc4ccccc4)CC1CCC23C (centres undefined),64%
19,O=S(=O)(c1ccc(Cl)cc1)n1ccc(C2CC2)n1,4%
20,CC(C)c1ccc(-c2nc(CN3CCCCC3)cc(CN3CCCCC3)c2O)cc1,95%
21,CCN1CCN(c2nc(O)c3c(n2)NC(=O)C[C@H]3c2cccc(F)c2)CC1,-7%
22,Cc1nnc2sc(-c3cnn(-c4ccccn4)c3C(F)(F)F)nn12,-4%
23,COc1ccc2[nH]c3c(c2c1)CC(C(=O)O)NC3c1ccc(OC)c(CN2CCN(c3ccccc3F)CC2)c1 (centres undefined),72%
24,COc1ccc(C(C)(C)C(=O)N(C)Cc2cn(C)nc2C(C)C)cc1,13%
